The text below walks through data of PubChem BioAssay (Tox21).

Assay [1] is described as follows: Human pregnane X receptor (PXR) small molecule agonists, qHTS cell viability counter screen (AID 1346977). Note: nearly all actives have a fitted effect of over 50% in size. The gist of the method: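 Tox21 qHTS format; PXR-Luc HepG2, 2,000/well, charcoal-stripped FBS 5%. Cpd exposure 24hr. Read: CellTiter-Fluor fluorescence, multiplexed with luciferase.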
For orientation: Quantitative high-throughput screening tests each substance at several concentrations.

The nature of assay [2]: Caspase-3/7 induction in HepG2 cells by small molecules, qHTS assay (AID 1346978). Note: nearly all actives have a fitted effect of over 15% in size. The essentials:
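Wild-type HepG2 cells, 2,000/well, settled 5 hr at 37 C and 5% CO2, then compound-treated for 17 hr; caspase-3/7 activity read by luminescent Caspase-Glo 3/7 after 30 min at room temperature.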

Assay [3] in a line: Caspase-3/7 induction in CHO-K1 cells by small molecules, qHTS assay (AID 1346980). Note: nearly all actives have a fitted effect of over 15% in size. The essentials:
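Wild-type CHO-K1 cells exposed to compounds for 17hr at 37 C, 5% CO2. Caspase-3/7 activity then measured by Caspase-Glo 3/7 luminescence after 30min at room temperature.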

Assay [4] in a line: Caspase-3/7 induction in HepG2 cells by small molecules, qHTS cell viability counter screen (AID 1346981). Note: series mostly up to about 92 µM; nearly all actives have a fitted effect of over 30% in size. The gist of the method:
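Counter screen for cytotoxicity: HepG2 exposed 16 hr to compounds, then CellTiter-Fluor viability signal (fluorescence, 1 hr reagent incubation).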

In assay [5] the target is Nuclear receptor subfamily 1 group I member 2 (Homo sapiens) (UniProt O75469). Briefly: Human pregnane X receptor (PXR) small molecule agonists, qHTS assay (AID 1346982). Note: nearly all actives have a fitted effect of over 35% in size. The gist of the method: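 Luminescence (ONE-Glo, 30 min RT) after 24 hr compound exposure of PXR-Luc HepG2 cells; cells rested 5 hr post-plating in 5% charcoal-stripped FBS medium.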
For assay [6], the target named is Nuclear receptor subfamily 1 group I member 2 (Rattus norvegicus) (UniProt Q9R1A7). Kind of assay: Rat pregnane X receptor (rPXR) activation by small molecules, qHTS assay (AID 1346983). Note: nearly all actives have a fitted effect of over 20% in size. The settings on record: rPXR luciferase reporter cells, One-Glo luminescence, 24 h; stronger effect = higher value. The essentials:
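Cell-based rPXR activation assay: rPXR cells, 2,000 per well, rested 5hr at 37 C, then exposed to compounds in DMSO for 24 hr at 37 C. Luciferase activity read by One-Glo luminescence after 30 min at room temperature.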

In assay [7] the target is Nuclear receptor subfamily 1 group I member 2 (Homo sapiens) (UniProt O75469). Kind of assay: CYP3A4 induction through human pregnane X receptor (PXR) by small molecules, qHTS assay (AID 1346984). Note: nearly all actives have a fitted effect of over 40% in size. The gist of the method: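 DPX-2 reporter cells; 24h cpd, 37C; Luciferin-IPA 3uM final x3h; One-Glo 30 min RT; lumi read.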
For assay [8] the target is unchanged. Kind of assay: Human pregnane X receptor (PXR) activation by small molecules, qHTS assay (AID 1346985). Note: nearly all actives have a fitted effect of over 40% in size. The essentials:
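DPX-2 cells (HepG2 co-transfected with a PXR response element and a CYP3A4-promoter luciferase construct) were seeded at 2,000 per well, rested 5 hr at 37C, then exposed to DMSO-dissolved compounds for 24 hr. Activation was read as luciferase luminescence.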

In assay [9] the target is Acetylcholinesterase (Homo sapiens) (UniProt P22303). Briefly: Acetylcholinesterase (AChE) small molecule antagonists: colormetric cell-based qHTS assay (AID 1347395; calls by dose curve; note: nearly all actives have a fitted effect of over 30% in size). The essentials:
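AChE inhibition read colorimetrically via DTNB–thiocholine in SH-SY5Y cells. Compound 30 min, substrate 90 min, both 37 C.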

Assay [10] has the same target. Briefly: Acetylcholinesterase (AChE) small molecule antagonists: enzyme-based qHTS assay (AID 1347397; calls by dose curve; note: nearly all actives have a fitted effect of over 55% in size). The following applies: Potency: AChE enzyme activity inhibition; outcome: AChE enzyme activity inhibition. The gist of the method:
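Enzyme inhibition was scored from DTNB-detected thiocholine formed by recombinant human AChE acting on acetylthiocholine. The 30 min compound preincubation and 10 min substrate reaction were both run at room temperature, with DMSO as vehicle control.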

Assay [11] shares this target. Kind of assay: Acetylcholinesterase (AChE) small molecule antagonists: fluorescence cell-based qHTS assay (AID 1347398; calls by dose curve; note: nearly all actives have a fitted effect of over 50% in size). The settings on record: Potency: AChE activity; outcome: AChE activity. The gist of the method:
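Endogenous acetylcholinesterase of SH-SY5Y neuroblastoma cells is measured in situ. After overnight attachment and 30 min compound exposure, cells receive acetylthiocholine and Thiolite Green; fluorescence is read after 40 min at room temperature.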

Assay [12] has the same target. Kind of assay: Acetylcholinesterase (AChE) small molecule antagonists: enzyme-based qHTS assay with human liver microsomes (AID 1347399; calls by dose curve; note: nearly all actives have a fitted effect of over 60% in size). The settings on record: Potency: qHTS inhibition; outcome: qHTS inhibition. The essentials: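 Recombinant human AChE (50 mU/mL in the enzyme mix) and human liver microsomes (0.25 mg/mL final) were preincubated with compound and NADPH (0.25 mg/mL final) for 30 min at 37 C. Acetylthiocholine/DTNB was then added; thiocholine was read colorimetrically after 10 min at room temperature.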

Assay [13] addresses Cytochrome P450 2C19 (Homo sapiens) (UniProt P33261). Kind of assay: Cytochrome P450 Family 2 Subfamily C Member 19 (CYP2C19) small molecule antagonists: luciferase reporter qHTS assay (AID 1671197). Note: nearly all actives have a fitted effect of over 65% in size. Note: potency is the fitted concentration of half-maximal effect. The essentials:
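Luminescent readout of CYP2C19 activity: luciferin product detected 20 min after adding detection reagent. Before that, compound and enzyme-substrate mix preincubated 10 min at room temperature; NADPH-regenerating system started a 1 h, 37C reaction. Ketoconazole as positive control.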

For assay [14], the target named is Cytochrome P450 1A2 (Homo sapiens) (UniProt P05177). Briefly: Cytochrome P450 Family 1 Subfamily A Member 2 (CYP1A2) small molecule antagonists: luciferase reporter qHTS assay (AID 1671199). Note: nearly all actives have a fitted effect of over 50% in size. Note: potency is the fitted concentration of half-maximal effect. The essentials:
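Signal from luciferin formed by CYP1A2 from a proluciferin substrate is read as luminescence, expressed in relative luminescence units. Compounds sit with enzyme 10 min, NADPH-driven reaction runs 1 h, all at room temperature.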

Assay [15] addresses Voltage-gated inwardly rectifying potassium channel KCNH2 (Homo sapiens) (UniProt Q12809). Kind of assay: Human Ether-a-go-go-Related Gene (hERG) channel small molecule antagonists: fluorescence cell-based qHTS assay (AID 1671200).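 Note: hERG-expressing U2OS cells given a thallium stimulus after FluxOR II dye loading; series mostly up to about 77 µM; nearly all actives have a fitted effect of over 50% in size.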 The gist of the method:
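Kinetic two-minute fluorescence traces, sampled at 1 s, were collected following thallium stimulus of U2OS cells (1000 per well) that had been cultured overnight at 37 C and loaded with FluxOR II.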
In general terms: hERG is a cardiac potassium channel; its block is linked to QT prolongation.

Assay [16] deals with Cytochrome P450 3A4 (Homo sapiens) (UniProt P08684). Briefly: Cytochrome P450 Family 3 Subfamily A Member 4 (CYP3A4) small molecule antagonists: luciferase reporter qHTS assay (AID 1671201). Note: nearly all actives have a fitted effect of over 50% in size. Note: potency is the fitted concentration of half-maximal effect. The essentials: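 Proluciferin-to-luciferin conversion by CYP3A4, NADPH-regenerated, 1 h RT; luminescence read as RLU. Ketoconazole as control.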
(In general: A reporter such as luciferase makes a cellular process visible.)

Assay [17] in a line: Caspase-3/7 induction in CHO-K1 cells by small molecules, qHTS cell viability counter screen (AID 1346979). Note: nearly all actives have a fitted effect of over 35% in size. Note: potency is the fitted concentration of half-maximal effect. The gist of the method: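 CellTiter-Fluor viability check, qHTS format: wild-type CHO-K1, 16hr compound treatment, 1hr reagent incubation, fluorescence read.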
Assay [18] has as its target Cytochrome P450 2C9 (Homo sapiens) (UniProt P11712). Briefly: Cytochrome P450 Family 2 Subfamily C Member 9 (CYP2C9) small molecule antagonists: luciferase reporter qHTS assay (AID 1671198). Note: nearly all actives have a fitted effect of over 50% in size. Note: potency is the fitted concentration of half-maximal effect. The essentials: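 P450-Glo proluciferin substrate with CYP2C9 enzyme; 10 min RT preincubation, then NADPH regeneration 1 h at 37C; luciferin detection reagent 20 min RT, luminescence in relative luminescence units.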

For assay [19], the target named is Cytochrome P450 2D6 (Homo sapiens) (UniProt P10635). Briefly: Cytochrome P450 Family 2 Subfamily D Member 6 (CYP2D6) small molecule antagonists: luciferase reporter qHTS assay (AID 1671196). Note: nearly all actives have a fitted effect of over 50% in size. Note: potency is the fitted concentration of half-maximal effect. The essentials:
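Inhibition of CYP2D6 was gauged by loss of luminescence, since light produced tracks the luciferin generated from a proluciferin substrate. A 10 min room-temperature preincubation preceded 1 h NADPH-supported turnover.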

Several values for one entry are separate records, joined by “and”; a condition that tells them apart may be missing. Identical values can stand only once. Results filed as inconclusive are left out. More than one record can exist for a structure, and the calls need not agree. Activity calls are given as the source filed them. Unless noted, calls come from the whole dose curve; as a rule, active = well fitted curve in the direction sought with a large enough effect in the repeat runs; inconclusive = weak or mixed curves; inactive = no such curve, though single readings can be large; an effect the other way counts as inactive or inconclusive.
% is set by controls: 0 for no effect and ±100 for the full control effect.

Chain of Voltage-gated inwardly rectifying potassium channel KCNH2 (Homo sapiens) (Q12809 whole entry, looked up): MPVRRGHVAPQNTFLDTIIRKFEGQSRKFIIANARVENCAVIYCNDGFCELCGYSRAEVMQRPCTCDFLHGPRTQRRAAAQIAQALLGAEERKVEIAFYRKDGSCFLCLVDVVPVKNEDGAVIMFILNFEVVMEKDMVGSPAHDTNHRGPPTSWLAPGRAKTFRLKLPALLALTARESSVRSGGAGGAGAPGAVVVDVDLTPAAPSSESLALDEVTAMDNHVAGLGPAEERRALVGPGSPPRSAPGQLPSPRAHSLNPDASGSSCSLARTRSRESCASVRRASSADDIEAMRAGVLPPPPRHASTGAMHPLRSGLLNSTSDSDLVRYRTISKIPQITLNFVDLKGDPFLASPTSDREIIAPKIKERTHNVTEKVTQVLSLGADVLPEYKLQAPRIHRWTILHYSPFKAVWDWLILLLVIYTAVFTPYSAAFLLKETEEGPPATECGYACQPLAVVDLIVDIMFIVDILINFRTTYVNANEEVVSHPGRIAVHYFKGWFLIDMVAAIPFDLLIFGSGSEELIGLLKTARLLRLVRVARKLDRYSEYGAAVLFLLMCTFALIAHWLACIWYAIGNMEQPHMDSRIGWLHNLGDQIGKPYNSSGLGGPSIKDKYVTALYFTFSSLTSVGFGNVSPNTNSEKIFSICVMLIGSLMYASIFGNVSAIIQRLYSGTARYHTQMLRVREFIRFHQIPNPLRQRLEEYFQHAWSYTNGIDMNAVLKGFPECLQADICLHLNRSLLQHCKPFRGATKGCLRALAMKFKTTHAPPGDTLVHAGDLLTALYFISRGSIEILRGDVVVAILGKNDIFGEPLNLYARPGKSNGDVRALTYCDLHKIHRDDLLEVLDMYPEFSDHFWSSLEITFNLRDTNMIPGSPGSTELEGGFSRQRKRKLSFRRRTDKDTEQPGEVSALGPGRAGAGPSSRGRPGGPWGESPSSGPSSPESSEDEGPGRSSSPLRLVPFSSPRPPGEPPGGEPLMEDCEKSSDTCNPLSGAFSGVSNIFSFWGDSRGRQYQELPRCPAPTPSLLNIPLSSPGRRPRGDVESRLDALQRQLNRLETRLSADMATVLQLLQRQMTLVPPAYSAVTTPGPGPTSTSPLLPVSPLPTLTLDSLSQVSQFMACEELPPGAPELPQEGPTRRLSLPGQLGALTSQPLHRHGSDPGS
Chain of Nuclear receptor subfamily 1 group I member 2 (Rattus norvegicus) (Q9R1A7 whole entry, looked up): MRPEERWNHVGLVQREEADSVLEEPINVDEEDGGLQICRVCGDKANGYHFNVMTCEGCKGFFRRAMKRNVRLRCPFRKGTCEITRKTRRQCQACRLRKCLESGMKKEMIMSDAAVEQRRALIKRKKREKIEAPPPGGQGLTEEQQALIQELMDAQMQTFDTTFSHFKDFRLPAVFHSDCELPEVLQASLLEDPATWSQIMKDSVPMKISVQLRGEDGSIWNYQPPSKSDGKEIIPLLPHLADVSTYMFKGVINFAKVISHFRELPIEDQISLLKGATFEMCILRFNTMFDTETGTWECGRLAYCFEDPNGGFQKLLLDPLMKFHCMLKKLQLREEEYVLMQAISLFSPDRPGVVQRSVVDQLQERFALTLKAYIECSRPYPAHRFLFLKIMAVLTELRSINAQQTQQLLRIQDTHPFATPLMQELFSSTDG
Chain of Acetylcholinesterase (Homo sapiens) (P22303 whole entry, looked up): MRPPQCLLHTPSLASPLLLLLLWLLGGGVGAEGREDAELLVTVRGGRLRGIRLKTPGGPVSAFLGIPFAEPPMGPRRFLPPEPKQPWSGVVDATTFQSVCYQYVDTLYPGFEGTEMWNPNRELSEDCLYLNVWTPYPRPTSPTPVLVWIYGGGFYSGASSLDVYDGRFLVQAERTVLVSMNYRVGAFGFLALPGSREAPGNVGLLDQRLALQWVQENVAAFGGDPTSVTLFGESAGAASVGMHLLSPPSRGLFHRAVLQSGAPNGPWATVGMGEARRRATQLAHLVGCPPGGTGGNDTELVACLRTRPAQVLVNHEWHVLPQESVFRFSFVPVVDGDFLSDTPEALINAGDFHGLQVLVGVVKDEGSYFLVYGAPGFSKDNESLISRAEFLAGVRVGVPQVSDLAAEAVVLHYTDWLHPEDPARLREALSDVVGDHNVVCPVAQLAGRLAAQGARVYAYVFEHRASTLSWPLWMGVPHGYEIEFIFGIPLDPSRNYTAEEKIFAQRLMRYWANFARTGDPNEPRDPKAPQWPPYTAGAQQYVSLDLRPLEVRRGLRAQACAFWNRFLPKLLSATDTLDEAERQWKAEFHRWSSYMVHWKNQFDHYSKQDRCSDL
Chain of Cytochrome P450 2C19 (Homo sapiens) (P33261 whole entry, looked up): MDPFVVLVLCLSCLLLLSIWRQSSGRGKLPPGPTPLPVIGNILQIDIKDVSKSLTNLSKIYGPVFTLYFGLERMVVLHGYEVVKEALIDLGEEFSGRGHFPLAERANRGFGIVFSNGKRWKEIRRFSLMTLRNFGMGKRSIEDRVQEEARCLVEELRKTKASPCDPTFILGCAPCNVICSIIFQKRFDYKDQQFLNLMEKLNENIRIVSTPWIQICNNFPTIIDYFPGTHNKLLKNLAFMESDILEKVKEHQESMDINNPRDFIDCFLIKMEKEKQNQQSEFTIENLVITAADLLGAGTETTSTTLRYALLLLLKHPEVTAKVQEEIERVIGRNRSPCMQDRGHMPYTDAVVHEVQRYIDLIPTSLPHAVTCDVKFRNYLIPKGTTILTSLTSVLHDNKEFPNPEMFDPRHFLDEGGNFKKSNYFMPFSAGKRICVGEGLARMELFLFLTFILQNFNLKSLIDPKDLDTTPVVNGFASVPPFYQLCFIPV
Chain of Cytochrome P450 1A2 (Homo sapiens) (P05177 whole entry, looked up): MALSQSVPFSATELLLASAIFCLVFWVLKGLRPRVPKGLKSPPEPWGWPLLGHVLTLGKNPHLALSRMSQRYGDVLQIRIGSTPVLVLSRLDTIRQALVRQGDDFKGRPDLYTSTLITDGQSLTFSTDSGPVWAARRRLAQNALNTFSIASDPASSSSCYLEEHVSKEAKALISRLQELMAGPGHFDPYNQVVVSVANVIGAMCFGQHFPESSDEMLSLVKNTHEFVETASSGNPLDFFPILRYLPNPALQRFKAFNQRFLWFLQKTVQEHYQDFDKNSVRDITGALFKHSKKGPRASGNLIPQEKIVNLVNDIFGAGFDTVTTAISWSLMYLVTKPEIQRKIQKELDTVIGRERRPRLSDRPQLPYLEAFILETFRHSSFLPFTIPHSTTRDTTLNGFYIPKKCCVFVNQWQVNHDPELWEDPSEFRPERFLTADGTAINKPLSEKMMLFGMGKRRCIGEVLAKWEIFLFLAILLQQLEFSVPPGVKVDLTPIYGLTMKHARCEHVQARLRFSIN
Chain of Cytochrome P450 2C9 (Homo sapiens) (P11712 whole entry, looked up): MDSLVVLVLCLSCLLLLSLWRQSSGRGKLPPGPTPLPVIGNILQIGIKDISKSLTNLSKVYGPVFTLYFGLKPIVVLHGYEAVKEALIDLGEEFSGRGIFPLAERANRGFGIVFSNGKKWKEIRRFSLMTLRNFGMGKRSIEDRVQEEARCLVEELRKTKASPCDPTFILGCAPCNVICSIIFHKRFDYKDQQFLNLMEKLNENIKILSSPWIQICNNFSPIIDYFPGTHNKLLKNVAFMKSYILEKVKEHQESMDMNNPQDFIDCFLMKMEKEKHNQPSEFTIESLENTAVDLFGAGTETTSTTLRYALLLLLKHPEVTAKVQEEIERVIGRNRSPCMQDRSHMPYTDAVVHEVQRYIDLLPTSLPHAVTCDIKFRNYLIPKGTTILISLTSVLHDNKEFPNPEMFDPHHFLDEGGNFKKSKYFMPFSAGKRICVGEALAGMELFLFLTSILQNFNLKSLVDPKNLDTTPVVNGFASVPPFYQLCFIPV
Chain of Nuclear receptor subfamily 1 group I member 2 (Homo sapiens) (O75469 whole entry, looked up): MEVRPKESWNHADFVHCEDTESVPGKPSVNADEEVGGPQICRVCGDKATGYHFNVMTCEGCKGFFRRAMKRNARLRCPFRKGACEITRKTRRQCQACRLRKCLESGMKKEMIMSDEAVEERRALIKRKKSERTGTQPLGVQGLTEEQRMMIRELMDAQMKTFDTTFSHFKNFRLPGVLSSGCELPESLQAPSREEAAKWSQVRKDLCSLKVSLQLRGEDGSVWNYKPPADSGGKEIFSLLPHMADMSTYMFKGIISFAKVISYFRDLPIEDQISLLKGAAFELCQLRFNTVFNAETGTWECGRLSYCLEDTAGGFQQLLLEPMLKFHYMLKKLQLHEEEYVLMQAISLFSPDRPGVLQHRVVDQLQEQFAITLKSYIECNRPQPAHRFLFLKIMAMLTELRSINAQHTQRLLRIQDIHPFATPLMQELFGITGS
Chain of Cytochrome P450 3A4 (Homo sapiens) (P08684 whole entry, looked up): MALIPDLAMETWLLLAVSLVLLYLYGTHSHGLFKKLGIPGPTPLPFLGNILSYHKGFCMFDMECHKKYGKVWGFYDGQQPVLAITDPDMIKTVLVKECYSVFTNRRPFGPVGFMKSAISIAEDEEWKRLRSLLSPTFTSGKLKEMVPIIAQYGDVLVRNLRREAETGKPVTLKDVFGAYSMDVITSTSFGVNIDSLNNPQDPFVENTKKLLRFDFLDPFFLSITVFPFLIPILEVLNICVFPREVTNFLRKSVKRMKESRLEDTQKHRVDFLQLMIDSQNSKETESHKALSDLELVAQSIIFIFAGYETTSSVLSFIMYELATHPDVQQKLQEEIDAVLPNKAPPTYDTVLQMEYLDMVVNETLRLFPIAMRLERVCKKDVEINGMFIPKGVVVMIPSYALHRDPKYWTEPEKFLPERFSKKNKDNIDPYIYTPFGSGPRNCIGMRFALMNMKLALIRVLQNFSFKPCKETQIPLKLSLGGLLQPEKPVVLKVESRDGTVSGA

Turning to `NCCc1cc(O)c(O)cc1O`, the Potency result in assay [1], in [2], in [3], in assay [4], in assay [5] and in [8] was “inactive” throughout. Besides, the Potency result in assay [9], in assay [10], in [11], in assay [12], in assay [14] and in [15] was “inactive” throughout. Besides, the Potency entry in [16] is “inactive”. The max activation in assay [6] was -4.9% (inactive). In addition, the result in assay [7] was inactive. In addition, in [13], the Potency is 9.77 µM (active).
With `CCCBr`, the Potency entry in [1], in assay [2], in [17], in assay [3], in [5] and in assay [9] was “inactive” throughout. For the same molecule, the Potency result in assay [10], in assay [11], in [12], in [13], in assay [18] and in [14] was “inactive” throughout. The Potency entry in assay [15] is “inactive”.
For the molecule `C[N+]1(CCC(C(N)=O)(c2ccccc2)c2ccccc2)CCCCC1`, the Potency result in assay [1], in assay [2], in assay [17], in [3], in assay [5] and in [8] was “inactive” in each case. Moreover, the Potency result in assay [10], in [12], in assay [13], in [18], in assay [14] and in assay [15] was “inactive” throughout. Moreover, the Potency result in assay [16] is “inactive”. Besides, the max activation in assay [6] was -4.99% (inactive). Further, in [7], the molecule was classed as inactive. In addition, in [19], the Potency was 8.71 µM (active).
As for `CN(C)C(=O)Nc1cccc(OC(=O)NC(C)(C)C)c1`, the Potency result in assay [1], in assay [2], in assay [17], in assay [3], in [4] and in assay [9] was “inactive” each time. Also, the Potency result in assay [10], in assay [11], in assay [12], in assay [19], in assay [13] and in assay [18] was “inactive” in each case. The Potency result in assay [15] and in [16] was “inactive” throughout. In assay [14], the Potency was 39.9 µM (active).
As to `Clc1ccc(Cl)c(Cl)c1`, the Potency result in [1], in [2], in assay [17], in assay [3], in [4] and in assay [15] was “inactive” in each case.
For the molecule `CCCCCl`, the Potency result in [1], in [2], in assay [3], in [4], in [5] and in assay [8] was “inactive” each time. Further, the Potency result in assay [9], in assay [10], in assay [11], in [12], in assay [15] and in assay [16] was “inactive” each time. In addition, in assay [6], the max activation was -0.159% (inactive). For the same molecule, in [7], the molecule was classed as inactive. Further, the results for the Potency in [13] and in [14] were 41 µM (active) and 57.9 µM (active), respectively.
As for `C[C@]12C=CC3=C4CCC(=O)C=C4CC[C@H]3[C@@H]1CC[C@@H]2O`, the Potency result in [1], in [2], in assay [3], in assay [4], in assay [9] and in [10] was “inactive” in each case. For the same molecule, the Potency entry in assay [11], in assay [12] and in assay [15] was “inactive” each time. Besides, the Potency in assay [17] was 60.7 µM (active) and 46.1 µM (active); in assay [18] it was 35.3 µM (active) and 30.1 µM (active); in [14], 39.7 µM (active); in [16], 31.5 µM (active) and inactive.
